Data from PubChem BioAssay (NCATS).
Values joined by “and” are separate entries in the source; they are usually repeats but may differ in a detail not shown here. Identical values can stand only once. Results filed as inconclusive are left out. Active and inactive are the calls of the source. Calls follow the shape of the dose curve; as a rule, active = well fitted inhibition curve with a large enough effect; inconclusive = small, poorly fitted or top-dose-only effect; inactive = flat fitted curve, though single readings scatter.

Key:
[1] = test system: CRL-7250; test: Cytotoxic Profiling of Annotated Libraries Using Quantitative High-Throughput Screening (AID 1296008); details: Five cell lines viability, CellTiter-Glo ATP luminescence, 48-72 h; max response: hits give low values; as to max response: % is scaled to controls: 0 for no effect and ±100 for the full control effect
Summary of the method: (§1)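 Compounds were pin-transferred onto cells and incubated 48 or 72 hr at 37 degree Celsius, 95% humidity. CellTiter-Glo was added, plates sat 10 min at room temperature, then ATP-coupled luminescence was imaged as the viability read-out.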

[2] = test system: HaCat; test: as above; details: Five cell lines viability, CellTiter-Glo ATP luminescence, 48-72 h; max response: hits give low values
Summary of the method: as §1

[3] = test system: NIH3T3; test: as above; details: Five cell lines viability, CellTiter-Glo ATP luminescence, 48-72 h; max response: hits give low values
Summary of the method: as §1

[4] = test system: MCC-13; test: qHTS assay to identify novel small-molecules to repurpose for Merkel cell carcinoma treatment (AID 1296009); details: MCC and control cell lines, CellTiter-Glo viability, 72 h; series mostly up to 46 µM
Summary of the method: (§2)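 qHTS format: cells treated with library compounds in DMSO across 8 (NPC) or 11 (MIPE) concentrations. Readout after 72 hr at 37 degree celsius was CellTiter-Glo luminescence.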

[5] = test system: MCC-26; test: as above; details: MCC and control cell lines, CellTiter-Glo viability, 72 h; series mostly up to 46 µM
Summary of the method: as §2

[6] = test system: MKL-1; test: as above; details: MCC and control cell lines, CellTiter-Glo viability, 72 h; series mostly up to 46 µM
Summary of the method: as §2

[7] = test system: MKL-2; test: as above; details: MCC and control cell lines, CellTiter-Glo viability, 72 h; series mostly up to 46 µM
Summary of the method: as §2

[8] = test system: NIH3T3; test: as above; details: MCC and control cell lines, CellTiter-Glo viability, 72 h; at 44.8 µM (top of the series) unless noted
Summary of the method: as §2

[9] = test system: PC15; test: qHTS profiling for inhibitors of Plasmodium falciparum proliferation (AID 504749); details: P. falciparum in erythrocytes, SYBR Green DNA, 72 h; series mostly up to 28.7 µM
Summary of the method: (§3)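 Parasite proliferation within erythrocytes, 72 h exposure. Endpoint: SYBR Green I fluorescence after overnight lysis at room temperature. Controls: 0.29 uM artemisinin, DMSO.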

[10] = test system: PC26; test: as above; details: P. falciparum in erythrocytes, SYBR Green DNA, 72 h; series mostly up to 28.7 µM
Summary of the method: as §3

[11] = test system: PC49; test: as above; details: P. falciparum in erythrocytes, SYBR Green DNA, 72 h; series mostly up to 28.7 µM
Summary of the method: as §3

[12] = test system: SC27B; test: as above; details: P. falciparum in erythrocytes, SYBR Green DNA, 72 h; series mostly up to 28.7 µM
Summary of the method: as §3

[13] = test system: TAB109; test: as above; details: P. falciparum in erythrocytes, SYBR Green DNA, 72 h; series mostly up to 28.7 µM
Summary of the method: as §3

[14] = test system: TAB113; test: as above; details: P. falciparum in erythrocytes, SYBR Green DNA, 72 h; series mostly up to 28.7 µM
Summary of the method: as §3

[15] = test system: TAB165; test: as above; details: P. falciparum in erythrocytes, SYBR Green DNA, 72 h; series mostly up to 28.7 µM
Summary of the method: as §3

[16] = test system: KB-3-1; test: Cytotoxic Profiling of Annotated Libraries Using Quantitative High-Throughput Screening (AID 1296008); details: Five cell lines viability, CellTiter-Glo ATP luminescence, 48-72 h; max response: hits give low values; as to max response: % is scaled to controls: 0 for no effect and ±100 for the full control effect
Summary of the method: as §1

[17] = test system: HACAT; test: qHTS assay to identify novel small-molecules to repurpose for Merkel cell carcinoma treatment (AID 1296009); details: MCC and control cell lines, CellTiter-Glo viability, 72 h; at 44.8 µM (top of the series) unless noted
Summary of the method: as §2

[18] = test system: HEK293; test: Cytotoxic Profiling of Annotated Libraries Using Quantitative High-Throughput Screening (AID 1296008); details: Five cell lines viability, CellTiter-Glo ATP luminescence, 48-72 h; max response: hits give low values; as to max response: % is scaled to controls: 0 for no effect and ±100 for the full control effect
Summary of the method: as §1

[19] = test system: W2; test: qHTS profiling for inhibitors of Plasmodium falciparum proliferation (AID 504749); details: P. falciparum in erythrocytes, SYBR Green DNA, 72 h; series mostly up to 28.7 µM
Summary of the method: as §3
Also: nearly all actives have a fitted effect of over 60% in size.
Potency is read from the fitted curve at half-maximal effect.

COc1cc2c(cc1OC)[C@@H]1CC(=O)[C@@H](CC(C)C)CN1CC2
inactive: max response [1] -4.44% | max response [2] -0.956% | outcome [3] | Potency [4] | Potency [5] | Potency [6] | Potency [7] | outcome [8]

CC(=O)Oc1ccc2c(c1)CC[C@@H]1[C@@H]2CC[C@]2(C)[C@@H](O)CC[C@@H]12
inactive: max response [1] -2.1% | max response [2] -1.57% | max response [3] 2.78% | Potency [4]

Cc1c(C)n(CCN(C)C)c2ccc(C(=O)OCCN(C)C)cc12
active: Potency [3] 7.5 µM
inactive: Potency [9] | Potency [10] | Potency [11] | Potency [12] | Potency [13] | Potency [14] | Potency [15] | outcome [2] | max response [16] 2.08% | outcome [17] | Potency [4] | Potency [5] | Potency [6] | Potency [7]

COc1cc(/C=C/C(=O)O[C@H]2CC[C@]34C[C@]35CC[C@]3(C)[C@@H]([C@H](C)CCC=C(C)C)CC[C@@]3(C)[C@@H]5CC[C@H]4C2(C)C)ccc1O
inactive: max response [18] 2.65% | outcome [2] | max response [3] 0.391% | outcome [17] | Potency [4] | Potency [5] | Potency [6] | Potency [7]

COc1c(C)c2c(c(O)c1C/C=C(\C)CCC(=O)O)C(=O)OC2
inactive: Potency [9] | Potency [11] | max response [16] -17.8%
active: Potency [12] 2.24 µM | Potency [13] 2.82 µM | Potency [14] 3.98 µM | Potency [15] 1.58 µM | Potency [19] 2.56 µM | Potency [18] 944 nM | Potency [3] 1.68 µM

COc1cccc(CCc2ccccc2OCC(CN(C)C)OC(=O)CCC(=O)O)c1 (stereo not drawn)
active: Potency [9] 5.01 µM | Potency [10] 3.79 µM | Potency [11] 3.16 µM | Potency [12] 5.01 µM | Potency [13] 4.47 µM | Potency [14] 5.62 µM | Potency [15] 4.47 µM | Potency [19] 0.757 µM
inactive: max response [1] 3.68% | max response [16] -2.49% | max response [3] -1.97% | Potency [4] | Potency [6]

CC(C)(C)CC(C)(C)c1ccc(OCCOCC[N+](C)(C)Cc2ccccc2)cc1
active: Potency [9] 5.01 µM | Potency [10] 4.26 µM | Potency [11] 6.31 µM | Potency [12] 5.62 µM | Potency [13] 5.62 µM | Potency [14] 3.55 µM | Potency [15] 3.16 µM | Potency [19] 1.2 µM | Potency [18] 6.68 µM and 8.2 µM | Potency [16] 20.6 µM | Potency [6] 1.06 µM | Potency [7] 0.944 µM
inactive: max response [3] -27.5% | Potency [4]

CN=C(NC#N)NCCSCc1csc(N=C(N)N)n1
inactive: Potency [9] | Potency [10] | Potency [11] | Potency [12] | Potency [14] | Potency [15] | Potency [19] | max response [1] 1.65% | max response [2] 3.38% | max response [3] 4.93% | Potency [4] | Potency [5] | Potency [6] | Potency [7]

Cc1ccc(O)c2ncccc12
inactive: Potency [9] | Potency [10] | Potency [11] | Potency [12] | max response [1] -10.3% | max response [2] 2.26%
active: Potency [6] 15 µM | Potency [7] 8.41 µM

OC[C@H]1O[C@@H](n2cnc3c(=S)nc[nH]c32)[C@H](O)[C@@H]1O
active: Potency [18] 4730 nM | Potency [2] 2.99 µM | Potency [3] 1.88 µM | Potency [4] 2.11 µM
inactive: Potency [5] | Potency [7]

NC(=NCCCCCCN=C(N)/N=C(\N)Nc1ccc(Cl)cc1)/N=C(\N)Nc1ccc(Cl)cc1
active: Potency [9] 2 µM | Potency [10] 3.79 µM | Potency [11] 3.16 µM | Potency [12] 0.891 µM | Potency [13] 3.98 µM | Potency [14] 2 µM | Potency [15] 0.794 µM | Potency [19] 0.849 µM | Potency [18] 7.5 µM and 7.31 µM | Potency [16] 8.2 µM | Potency [4] 26.6 µM | Potency [6] 6.68 µM | Potency [7] 2.99 µM

COc1cc2c(cc1OC)C(C(C(=O)N(CCc1ccc(OC)c(OC)c1OC)CCc1ccc(OC)c(OC)c1OC)c1ccccc1)=NCC2 (stereo not drawn)
inactive: max response [1] -6.63% | outcome [2] | max response [3] 0.673% | outcome [17] | Potency [4] | Potency [5]
active: Potency [9] 2.51 µM | Potency [10] 4.78 µM | Potency [11] 1 µM | Potency [12] 2.24 µM | Potency [13] 3.16 µM | Potency [14] 2.82 µM | Potency [15] 1.26 µM | Potency [19] 1.07 µM

COc1cc(-c2ccc(=O)[nH]n2)ccc1OC(F)F
active: Potency [13] 0.0447 µM | Potency [14] 0.0355 µM | Potency [15] 0.282 µM | Potency [1] 1.19 µM
inactive: Potency [9] | Potency [12] | max response [3] -9.32% | Potency [4] | Potency [6] | Potency [7]

CCCCOc1ccc(C(=O)CCN2CCCCC2)cc1
active: Potency [6] 9.44 µM | Potency [7] 2.66 µM
inactive: Potency [9] | Potency [10] | Potency [11] | Potency [12] | Potency [13] | Potency [14] | Potency [15] | outcome [2] | max response [16] 0.445% | max response [3] -2.83% | outcome [17] | Potency [4] | Potency [5]

CCOc1ccc2nc3cc(N)ccc3c(N)c2c1
inactive: max response [2] -2.56% | max response [16] -2.82% | Potency [5]
active: Potency [9] 10 µM | Potency [11] 7.94 µM | Potency [12] 7.94 µM | Potency [13] 3.98 µM | Potency [14] 4.47 µM | Potency [15] 10 µM | Potency [19] 3.38 µM | Potency [1] 11.9 µM | Potency [6] 5.96 µM | Potency [7] 2.99 µM

C#C[C@]1(O)CC[C@H]2[C@@H]3CCc4cc(OC5CCCC5)ccc4[C@H]3CC[C@@]21C
inactive: Potency [9] | Potency [10] | Potency [11] | Potency [13] | Potency [15] | max response [1] 0.636% | Potency [4] | Potency [5]
